Measurements from PubChem BioAssay AID1159580 (chemical genetic matrix, 2015).
The whole screen tested about 5,500 compounds, of which about 2,000 (36%) were called active. Not shown: some 18% with an inconclusive outcome. No stated cut-off is given here; in the data, active means normalized growth mostly below about 0.91 (no sharp cut-off); inconclusive means no clear call, values can overlap the other calls; inactive means mostly above about 0.92. This is one part of the list.

Experiment: chemical genetic growth profiling, strain panel (AID 1159580);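 further: tested at 20 µM; growth read once vehicle control cultures reached saturation at 30 °C; 1 = growth at the plate median or of vehicle wells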
Conditions: S. cerevisiae deletion strains, growth OD
[1] = locus YDL101C, strain DUN1, stronger effect = lower value
[2] = locus YHR030C, strain SLT2, stronger effect = lower value

Measured: normalized growth

CCOC(=O)C1=C(N)OC2=C(C(=O)CC(C)(C)C2)C1c1ccc(Cl)cc1Cl (stereo unspecified)
active: [2] 0.804
inactive: locus YAR019C, strain CDC15, stronger effect = lower value 0.984 | locus YBL105C, strain PKC1, stronger effect = lower value 0.982 | locus YBR135W, strain CKS1, stronger effect = lower value 0.978 | locus YBR136W, strain MEC1, stronger effect = lower value 0.981 | locus YBR160W, strain CDC28, stronger effect = lower value 0.964 | locus YDL017W, strain CDC7, stronger effect = lower value 0.978 | locus YDL028C, strain MPS1, stronger effect = lower value 0.98 | [1] 0.966 | locus YDL108W, strain KIN28, stronger effect = lower value 0.978 | locus YDL132W, strain cdc53, stronger effect = lower value 0.975 | locus YDL214C, strain PRR2, stronger effect = lower value 0.968 | locus YDR052C, strain DBF4, stronger effect = lower value 0.979 | locus YDR054C, strain cdc34, stronger effect = lower value 0.965 | locus YDR226W, strain ADK1, stronger effect = lower value 0.978 | locus YDR477W, strain SNF1, stronger effect = lower value 0.95 | locus YER123W, strain YCK3, stronger effect = lower value 0.927 | locus YER133W, strain GLC7, stronger effect = lower value 0.959 | locus YFL009W, strain cdc4, stronger effect = lower value 0.974 | locus YFL029C, strain CAK1, stronger effect = lower value 0.981 | locus YFR003C, strain YPI1, stronger effect = lower value 0.982 | locus YFR019W, strain FAB1, stronger effect = lower value 0.956 | locus YFR028C, strain CDC14, stronger effect = lower value 0.976 | locus YGR040W, strain KSS1, stronger effect = lower value 0.954 | locus YGR052W, strain FMP48, stronger effect = lower value 1.08 | locus YGR092W, strain DBF2, stronger effect = lower value 0.973 | locus YHR079C, strain IRE1, stronger effect = lower value 0.943 | locus YHR082C, strain KSP1, stronger effect = lower value 1.01 | locus YHR205W, strain SCH9, stronger effect = lower value 0.953 | locus YIL147C, strain SLN1, stronger effect = lower value 0.984 | locus YJL095W, strain BCK1, stronger effect = lower value 0.904 | locus YJL128C, strain PBS2, stronger effect = lower value 0.975 | locus YJL157C, strain FAR1, stronger effect = lower value 0.976 | locus YJR016C, strain ILV3, stronger effect = lower value 0.99 | locus YJR066W, strain TOR1 (second series), stronger effect = lower value 0.95 | locus YJR066W, strain TOR1, stronger effect = lower value 0.947 | locus YKL048C, strain ELM1, stronger effect = lower value 0.948 | locus YKL067W, strain YNK1, stronger effect = lower value 0.959 | locus YKL101W, strain HSL1, stronger effect = lower value 0.963 | locus YKL193C, strain SDS22, stronger effect = lower value 0.973 | locus YKL203C, strain TOR2, stronger effect = lower value 1 | locus YLR113W, strain HOG1, stronger effect = lower value 0.934 | locus YLR133W, strain CKI1, stronger effect = lower value 0.961 | locus YLR403W, strain SFP1, stronger effect = lower value 0.964 | locus YML070W, strain DAK1, stronger effect = lower value 0.944 | locus YMR001C, strain CDC5, stronger effect = lower value 0.984 | locus YMR205C, strain PFK2 (second series), stronger effect = lower value 0.976 | locus YMR277W, strain FCP1, stronger effect = lower value 0.98 | locus YNL006W, strain LST8, stronger effect = lower value 0.987 | locus YNL020C, strain ARK1, stronger effect = lower value 0.95 | locus YNL161W, strain CBK1, stronger effect = lower value 0.983 | locus YNL183C, strain NPR1, stronger effect = lower value 0.934 | locus YNL207W, strain RIO2, stronger effect = lower value 0.989 | locus YNL222W, strain SSU72, stronger effect = lower value 0.977 | locus YNL307C, strain MCK1 (second series), stronger effect = lower value 0.947 | locus YOL078W, strain AVO1, stronger effect = lower value 0.979 | locus YOL136C, strain PFK27, stronger effect = lower value 0.952 | locus YOR061W, strain CKA2, stronger effect = lower value 0.958 | locus YOR119C, strain RIO1, stronger effect = lower value 1.06 | locus YOR231W, strain MKK1, stronger effect = lower value 0.953 | locus YOR329C, strain SCD5, stronger effect = lower value 0.976 | locus YPL031C, strain PHO85, stronger effect = lower value 0.948 | locus YPL153C, strain RAD53, stronger effect = lower value 0.952 | locus YPL204W, strain HRR25, stronger effect = lower value 0.933 | locus YPL209C, strain IPL1, stronger effect = lower value 0.966 | locus YPL256C, strain CLN2, stronger effect = lower value 0.876 | locus YPR025C, strain CCL1, stronger effect = lower value 0.979 | locus YPR106W, strain ISR1, stronger effect = lower value 0.979 | locus YPR111W, strain DBF20, stronger effect = lower value 0.964 | strain NNK1, stronger effect = lower value 0.973 | strain TSCII, stronger effect = lower value 0.982

COc1cccc(C2C3=C(CC(C)(C)CC3=O)OC3=C2C(=O)CC(C)(C)C3)c1O
inactive: locus YAL013W, strain DEP1, stronger effect = lower value 1 | locus YBR229C, strain ROT2, stronger effect = lower value 0.987 | locus YCL061C, strain MRC1, stronger effect = lower value 1.02 | [1] 1.01 | locus YDL134C, strain PPH21, stronger effect = lower value 0.978 | locus YDR150W, strain NUM1, stronger effect = lower value 1.04 | locus YEL061C, strain CIN8, stronger effect = lower value 0.965 | locus YGR078C, strain PAC10, stronger effect = lower value 1 | [2] 1.08 | locus YHR087W, strain rtc3, stronger effect = lower value 0.958 | locus YJR043C, strain POL32, stronger effect = lower value 1.03 | locus YJR075W, strain HOC1, stronger effect = lower value 1 | locus YKL190W, strain CNB1, stronger effect = lower value 0.988 | locus YLR039C, strain RIC1, stronger effect = lower value 1.08 | locus YLR058C, strain SHM2 (second series), stronger effect = lower value 0.991 | locus YLR085C, strain ARP6, stronger effect = lower value 0.977 | locus YLR262C, strain YPT6, stronger effect = lower value 1.04 | locus YML094W, strain GIM5, stronger effect = lower value 1.01 | locus YMR219W, strain ESC1, stronger effect = lower value 1 | locus YMR263W, strain SAP30, stronger effect = lower value 0.999 | locus YMR307W, strain GAS1, stronger effect = lower value 0.876 | locus YNL128W, strain TEP1, stronger effect = lower value 0.983 | locus YNL153C, strain GIM3, stronger effect = lower value 1 | locus YNL298W, strain CLA4 (second series), stronger effect = lower value 0.927 | locus YNL322C, strain KRE1, stronger effect = lower value 0.993 | locus YNR030W, strain Alg12, stronger effect = lower value 0.977 | locus YOL006C, strain TOP1, stronger effect = lower value 0.947 | locus YPL055C, strain LGE1, stronger effect = lower value 1 | locus YPL241C, strain CIN2, stronger effect = lower value 1.01 | locus YPR135W, strain CTF4, stronger effect = lower value 0.976
